Shiga inhibitor: A qHTS for Small Molecule Inhibitors of Shiga Toxin; inhibition, % at 38.7 µM; Vero cells, Shiga toxin protein synthesis inhibition reporter; hit rate 9.2% among 290,000; AID 2315, 2010; in the data active = inhibition mostly above about 28%, no sharp cut-off; inactive = mostly below about 43%
Pf growth 48h: Primary qHTS for delayed death inhibitors of the malarial parasite plastid, 48 hour incubation. hit rate 5.9% among 310,000. P. falciparum luciferase growth in erythrocytes, 48 h. Potency, µM (doses to about 28.7 µM), most hits filed as inhibitors
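Read-out is firefly luciferase luminescence from an integrated reporter in P. falciparum, so falling signal marks reduced parasite growth. Infected erythrocytes were at 2% hematocrit and 0.1% parasitemia (final) in Albumax-supplemented RPMI 1640.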
SARS PLpro yeast: qHTS of Yeast-based Assay for SARS-CoV PLP; S. cerevisiae expressing SARS-CoV PLpro, growth rescue; hit rate 0.19% among 330,000; Potency, µM (highest dose often 32.9 µM), hits mostly activators; calls by dose curve; note: nearly all actives have a fitted effect of over 55% in size
Pf growth 96h: Primary qHTS for delayed death inhibitors of the malarial parasite plastid, 96 hour incubation; hit rate 6.9% among 320,000; Potency, µM (series often up to 28.7 µM), most hits filed as inhibitors; P. falciparum luciferase reporter growth, 96 h; AID 504834, 2011
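Luminescence readout: decreased luciferase signal marks inhibited growth of reporter-expressing P. falciparum in infected red cells (2% hematocrit, 0.05% parasitemia final), exposed to compound two generations (96 h, 37 C, 5% CO2).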
Cycloheximide cs: Cycloheximide Counterscreen for Small Molecule Inhibitors of Shiga Toxin; hit rate 12% among 300,000; cell reporter, cycloheximide protein synthesis inhibition counterscreen; max response, %; in the data active = max response mostly above about 13%, no sharp cut-off; inactive = mostly below about 14%; note: read at 38.3 µM for the half of the compounds with a filed dose
NS1 inh: qHTS Assay for Inhibitors of Influenza NS1 Protein Function; Potency, µM (highest dose often 46.1 µM); hit rate 0.4% among 270,000; calls by dose curve; note: actives are rising curves; nearly all actives have a fitted effect of over 50% in size
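Compounds were scored for reversing the slow growth caused by influenza A NS1 in S. cerevisiae, measured by optical density at 600 nm. Assay medium contained 2% galactose at pH 6.0; NS1-free yeast of the same strain were the positive control.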
A number is an active result; n = inactive; u = inconclusive; x = not tested or not shown; + = active, no number; [ ] = remark or other dose. Sampled rows, rich in hits. Any-hit rate of the full collection: about 21%. Unless noted, calls come from the whole dose curve; as a rule, active = well fitted inhibition curve with a large enough effect; inconclusive = small, poorly fitted or top-dose-only effect, or another doubt; inactive = no such curve, though single readings can be large or run the other way.

SMILES	Shiga inhibitor	Pf growth 48h	SARS PLpro yeast	Pf growth 96h	Cycloheximide cs	NS1 inh
CC(C)Oc1ccc(S(=O)(=O)N2CCOCC2)cc1NC(=O)C1=COCCO1	x	u	n	12µM	x	x
CCOc1ccc(NC(=S)N(CCOC)C(C)c2cccnc2)cc1 (centres undefined)	n	n	n	n	n	x
CCN(CC)C(=O)COc1coc(CN2CCN(c3ccccc3)CC2)cc1=O	n	n	n	10µM	n	n
O=C(/C=C/c1ccccc1Cl)NNC(=O)c1cccs1	n	n	n	n	32	x
CC(C)NS(=O)(=O)c1ccc(CCC(=O)N2CCC(C(N)=O)CC2)cc1	n	n	n	n	n	n
O=C(Nc1ccc(N2CCCC2)c(S(=O)(=O)Nc2cccc(C(F)(F)F)c2)c1)c1cccs1	n	u	n	14.7µM	n	n
COc1ccc(C2CC(c3ccccc3Cl)=NN2c2ccc(S(N)(=O)=O)cc2)cc1 (centres undefined)	x	x	n	x	x	x
CC1Cc2ccccc2N1C(=O)c1cc2sccc2n1Cc1ccc(F)cc1 (centres undefined)	n	11.7µM	n	u	n	n
O=C(NCCc1ccc(Cl)cc1)C1CC(=O)N(CCc2ccccc2)C1 (centres undefined)	n	n	n	4.15µM	n	n
COC(=O)c1cc(NS(=O)(=O)c2ccc(N3CCOCC3)c([N+](=O)[O-])c2)cc(C(=O)OC)c1	n	n	n	u	n	n
N#CC(C#N)=C(N)/C(C#N)=C/c1cc(O)c(O)c(O)c1	x	12µM	x	9.3µM	x	x
Nc1cc(Cl)ccc1N1CCCCCC1	n	2.6µM	n	n[5.75 µM]	n	x
CCC(=O)N1CCN(c2ccc(Cl)cc2NC(=O)Cc2ccc(Cl)cc2)CC1	n	x	n	13µM	n	n
O=C(COc1ccccc1)Nc1cc(C(F)(F)F)ccc1N1CCCC1	n	u	n	n	n	n
CC(=O)N(C1=C(N)C(=O)c2ccccc2C1=O)c1ccccc1	n	u	n	9.3µM	n	n
CCC(C)c1ccc(OCc2ccc(C(=O)OC)o2)cc1 (centres undefined)	148.8	n	n	n	101.3	n
O=C(COC(=O)CCC1CCCC1)Nc1ccc(Cl)cc1F	n	n	n	n	n	n
CCOC(CNC(=O)c1ccc2nc(N3CCC(C)CC3)sc2c1)OCC	n	u	n	9.3µM	25	n
Cc1ccc(NC(=O)CSc2nc(N)c3cc4c(nc3n2)CCCC4)cc1	+	n	n	n	33	n
CCCCSc1nnc(-c2ccc(NC(=O)CCc3ccccc3)cc2)n1C	n	u	n	11.7µM	n	n
O=C(COC(=O)C1(c2ccccc2F)CCCC1)NCc1cccs1	n	u	n	n	n	x
CC(C)(Oc1ccc(F)cc1)C(=O)OCC(=O)c1ccc(S(C)(=O)=O)cc1	x	x	n	x	x	x
COc1cc(CNc2ccc(N3CCOCC3)cc2)ccc1OCC(=O)NC(C)(C)C	n	n	n	n	n	n
COc1ccc(Cc2nnc(SCC(=O)NC3(C#N)CCCCC3)n2N)cc1	x	n	n	u	x	x
COc1ccc(Nc2nnc(SCC(=O)Nc3ccc4[nH]c(=O)[nH]c4c3)s2)cc1	n	n	n	n	n	n
SMILES	Shiga inhibitor	Pf growth 48h	SARS PLpro yeast	Pf growth 96h	Cycloheximide cs	NS1 inh
CC(=O)Nc1ccc(NC(=O)c2cc(-c3ccc(C)cc3O)n[nH]2)cc1	n	u	n	u	n	n
Cc1oncc1C(=S)Nc1ccccc1	n	n	n	n	n	n
Cc1nnsc1C(=O)N/N=C/c1ccccc1	n	n	n	u	n	n
O=C(CCNS(=O)(=O)c1ccccc1Cl)OCc1nnc(-c2ccccc2Cl)o1	x	n	n	n	x	x
COc1ccc([C@@H]2[C@H]3C(=O)N(c4cccc(C(F)(F)F)c4)C(=O)[C@H]3ON2C)cc1	n	n	n	n	n	n
CCOc1ccc(C2/C(=C(/O)c3ccc(Cl)cc3)C(=O)C(=O)N2CCCN(C)C)cc1OC (centres undefined)	n	n	n	n	n	n
CCN1CCN(c2cc(C)c3cc(NC(=O)c4cccnc4Cl)ccc3n2)CC1	n	x	n	x	n	n
Cc1ccc(C)c(OCCCNCc2ccccc2)c1	x	n	n	n	n	n
CCN1CCN(C(=O)c2cn(CCOC)c(=O)c3c2c2ccccc2n3C)CC1	n	n	n	u	n	n
COc1cc(SC)ccc1C(=O)NCCNC(=O)c1nonc1N	n	n	n	n	n	n
CCN(CC)Cc1cc(NC2=NS(=O)(=O)c3ccccc32)ccc1OC(=O)C(C)C	n	x	n	x	n	n
c1ccc(-c2nnsc2-c2nc3ccccc3[nH]2)cc1	43	n	n	n	23	n
Cc1ccc(NC(=O)c2cc3ccccc3oc2=N)cc1	147.1	n	n	n	77.4	n
Cc1ccc(CNC(=O)[C@H](C)N2C(=O)N3CCc4c([nH]c5ccccc45)[C@@]3(C)C2=O)cc1	n	u	n	n	n	n
CCOC(=O)C1=C(COc2ccccc2)NC(=O)NC1c1ccc(Br)cc1 (centres undefined)	n	u	n	3.3µM	n	n
CCc1ccc(CNCc2cccs2)cc1	55	n	n	n	29	n
CCCCCc1cc(=O)oc2c(C(CCN3CCN(c4ccccc4)CC3)c3ccc(N(C)C)cc3)c(OC)cc(OC)c12 (centres undefined)	n	u	n	u	n	n
CN1CCN(c2ccccc2NC(=O)c2ccc([N+](=O)[O-])o2)CC1	n	u	n	n	n	n
COc1ccc(NC(=O)c2cc3ccccc3o2)cc1OC	62	n	n	u	45	n
Cc1cc(=O)nc2c3ccccc3n(C(C)C(=O)Nc3c(F)c(F)c(F)c(F)c3F)n12 (centres undefined)	n	3.3µM	n	n	n	x
CN(C)CCN1C(=O)c2oc3ccc(Cl)cc3c(=O)c2C1c1cccc(Br)c1 (centres undefined)	n	1.85µM	n	n	n	n
CN(C)C(=O)COc1ccc(Oc2ccccc2)cc1	41	n	n	n	31	x
Cc1ccc(NC(=O)c2ccc3c(c2)OCCO3)cc1S(=O)(=O)Nc1cccc(Cl)c1	88	n	n	n	45	u
COc1cc(NC(=O)CCc2nnc3ccc(N4CCC5(CC4)OCCO5)nn23)cc(OC)c1	n	n	n	u	n	n
COc1ccc(-n2nnnc2SCC(=O)Nc2ccc3c(c2)OCCO3)c(OC)c1	74	n	n	u	46	n
O=C(/C=C/c1ccc(I)cc1)c1ccc(B(O)O)cc1	16	x	x	x	29	x
